Results reported in PubChem BioAssay.
Active and inactive are the calls of the source. Unless noted, no rule for the calls is given here.

Assays:
[1] = tested on: Wnt5a (protein binding on small-molecule microarray); assay: small molecules binding Wnt5a protein – biophysical, small-molecule microarray, 635/667 nm fluorescence, primary screen (AID 1142); details: 635 nm fluorescence, higher = more signal;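 also: fluorescence read at 667 nm with signal to noise per printed feature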
[2] = ATP-based viability of Huh7 replicon cells – cell-based, CellTiter-Glo luminescence, basal, 48 h, cytotoxicity control for HCV replication inhibitor project, primary screen (AID 1143); details: higher = more signal, called active from +8 up or from −8 down;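 also: Huh7 hepatoma cells carrying a hepatitis C replication reporter with no stimulus; test concentration not given here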
[3] = Pseudomonas biofilm growth suppression – PAO1 strain, BacTiter-Glo luminescence, LB-PBS, primary screen (AID 1144); details: P. aeruginosa PAO1 biofilm, 12 h, higher = more signal
[4] = basal CRE-LacZ reporter activity in PC12 – cell-based, unstimulated, primary screen (AID 1145); details: no forskolin, luminescence, 4.5 h, higher = more signal, called active from +8 up or from −8 down
[5] = forskolin-driven CRE-LacZ activity in PC12 – cell-based, CRE-LacZ reporter, forskolin-stimulated, primary screen (AID 1146); details: luminescence, 4.5 h, higher = more signal, called active from +8 up or from −8 down;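 also: PC12 cells with 6xCRE LacZ reporter stimulated by forskolin 10 µM; beta-galactosidase reporter signal reflecting CREB driven transcription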
[6] = target: Streptavidin (Streptomyces avidinii) (UniProt P22629); assay: compounds binding control protein streptavidin – biophysical, small-molecule microarray, 635/667 nm fluorescence, artefact control for SMM compound annotation, primary screen (AID 1147); details: higher = more signal;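 also: signal reflects streptavidin binding to arrayed compounds as a control protein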
[7] = probe aInhba binding on compound microarray – biochemical, small-molecule microarray, 635/667 nm fluorescence, primary screen (AID 1148); details: higher = more signal;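 also: score merges 667nm spot fluorescence with signal-to-noise for antibody binding to printed compounds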
Torsin-1A (Homo sapiens) [8] = target: Torsin-1A (Homo sapiens) (UniProt O14656); assay: TOR1A wild-type binding on microarray – cell lysate, small-molecule microarray, lysate, 635/667 nm, primary screen (AID 1149); details: COS7 hTOR1A-WT lysate, 635 nm fluorescence, higher = more signal
Torsin-1A (Homo sapiens) [9] = target: Torsin-1A (Homo sapiens) (UniProt O14656); assay: torsin A mutant lysate binding on microarrays – cell lysate, small-molecule microarray, COS7 lysate, 635/667 nm fluorescence, primary screen (AID 1150); details: COS7 hTOR1A mutant lysate, 635 nm fluorescence, higher = more signal;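 also: score pools 667 nm emission and signal to noise measuring lysate protein binding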
[10] = tested on: Sonic hedgehog protein (Shh); assay: Sonic hedgehog microarray binding compounds – biochemical, small-molecule microarray, 635/667 nm fluorescence, primary screen (AID 1151); details: 635 nm fluorescence, higher = more signal;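 also: Shh protein binding to compounds spotted on small-molecule microarray slides; score combines spot fluorescence intensity with signal-to-noise across triplicate slides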
[11] = optical density shifts of acrAB sulA E. coli – strain DRC41, OD650, 48 h, E. coli filamentation inducer project, primary screen (AID 1152); details: higher = more signal, called active from +8 up or from −8 down;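 also: E. coli MC1000 strain DRC41 lacking acrAB efflux pump and sulA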
[12] = probe aLefty1 binding on compound microarray – biochemical, small-molecule microarray, 635/667 nm fluorescence, primary screen (AID 1153); details: higher = more signal;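 also: score merges spot fluorescence with signal-to-noise ratio from the scanned slide images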
[13] = plasmodial surface anion channel blockers, osmotic lysis – cell-based, P. falciparum Indochina, OD700, 1 h, primary screen (AID 1154); details: P. falciparum Indochina infected RBC osmotic lysis, higher = more signal, called active from +8 up or from −8 down
[14] = plasmodial surface anion channel blockers, osmotic lysis – cell-based, P. falciparum Indochina, OD700, 2 h, primary screen (AID 1155);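 also: lysis reports solute entry through the parasite surface anion channel PSAC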; details: P. falciparum Indochina infected erythrocytes, higher = more signal, called active from +8 up or from −8 down
[15] = changes in parasitized red cell lysis, either direction – P. falciparum Indochina, OD700, 3 h, PSAC antagonist project, primary screen (AID 1156); details: P. falciparum-infected erythrocytes, osmotic lysis, higher = more signal, called active from +8 up or from −8 down
[16] = plasmodial surface anion channel blockers, osmotic lysis – cell-based, P. falciparum Indochina, OD700, 18 h, primary screen (AID 1157); details: P. falciparum Indochina infected erythrocytes, osmotic lysis OD700, 18 h; higher = more signal, called active from +8 up or from −8 down
[17] = S6 kinase pathway phospho-S6 level changes – cell-based, A549, cytoblot, luminescence, serum-stimulated, primary screen (AID 1158); details: 5 h, higher = more signal;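 also: serum-stimulated A549 lung adenocarcinoma cells; signal is phosphorylated S6 detected by cytoblot immunostaining with HRP secondary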
[18] = target: NADPH oxidase 2 (Homo sapiens) (UniProt P04839); assay: compounds shifting NOX2 Amplex Red fluorescence – cell-based, HEK293-NOX2, PMA-stimulated, NOX inhibitor project, primary screen (AID 1159); details: 45 min, higher = more signal, called active from +8 up or from −8 down; also: test concentration not given here
[19] = target: NADPH oxidase 4 (Homo sapiens) (UniProt Q9NPH5); assay: compounds shifting NOX4 Amplex Red fluorescence – cell-based, HEK293-NOX4, tetracycline-induced, NOX inhibitor project, primary screen (AID 1160); details: HEK293-NOX4, Amplex Red H2O2 fluorescence, 45 min; higher = more signal, called active from +8 up or from −8 down
[20] = target: NADPH oxidase 5 (Homo sapiens) (UniProt Q96PH1); assay: compounds shifting NOX5 Amplex Red fluorescence – cell-based, HEK293-NOX5, NOX inhibitor project, primary screen (AID 1161); details: HEK293-NOX5, ionomycin, 45 min, higher = more signal
NADPH oxidase 5 (Homo sapiens), sequence (Q96PH1 whole entry, looked up): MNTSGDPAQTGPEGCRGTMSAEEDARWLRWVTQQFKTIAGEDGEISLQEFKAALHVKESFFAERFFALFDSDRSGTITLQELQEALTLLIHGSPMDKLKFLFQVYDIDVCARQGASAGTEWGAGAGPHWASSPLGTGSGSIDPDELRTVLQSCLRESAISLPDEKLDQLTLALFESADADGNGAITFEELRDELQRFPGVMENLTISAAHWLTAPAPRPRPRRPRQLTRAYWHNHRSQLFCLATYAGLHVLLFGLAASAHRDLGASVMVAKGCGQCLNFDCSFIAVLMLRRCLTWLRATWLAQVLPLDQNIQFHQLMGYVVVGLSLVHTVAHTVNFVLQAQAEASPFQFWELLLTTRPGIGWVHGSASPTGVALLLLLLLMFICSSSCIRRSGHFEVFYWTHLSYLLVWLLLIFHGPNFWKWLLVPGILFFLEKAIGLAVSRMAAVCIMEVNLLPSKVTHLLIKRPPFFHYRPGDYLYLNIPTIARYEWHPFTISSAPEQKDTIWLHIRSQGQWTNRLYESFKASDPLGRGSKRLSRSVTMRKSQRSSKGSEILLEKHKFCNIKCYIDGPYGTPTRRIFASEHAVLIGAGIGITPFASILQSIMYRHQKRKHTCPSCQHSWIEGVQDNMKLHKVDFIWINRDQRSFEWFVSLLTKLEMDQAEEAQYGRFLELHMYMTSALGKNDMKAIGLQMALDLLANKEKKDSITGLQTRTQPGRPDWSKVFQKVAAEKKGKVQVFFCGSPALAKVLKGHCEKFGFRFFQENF

Torsin-1A (Homo sapiens), sequence (O14656 whole entry, looked up): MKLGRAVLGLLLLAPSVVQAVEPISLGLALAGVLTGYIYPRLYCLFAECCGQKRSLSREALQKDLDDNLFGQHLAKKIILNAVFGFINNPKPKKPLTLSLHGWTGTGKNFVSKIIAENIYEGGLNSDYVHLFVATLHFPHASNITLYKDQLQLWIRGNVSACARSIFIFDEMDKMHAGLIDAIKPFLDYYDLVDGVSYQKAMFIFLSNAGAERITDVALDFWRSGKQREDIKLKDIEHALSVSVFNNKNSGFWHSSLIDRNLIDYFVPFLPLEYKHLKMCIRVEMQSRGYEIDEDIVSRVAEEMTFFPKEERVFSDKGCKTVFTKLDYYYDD
NADPH oxidase 4 (Homo sapiens), sequence (Q9NPH5 whole entry, looked up): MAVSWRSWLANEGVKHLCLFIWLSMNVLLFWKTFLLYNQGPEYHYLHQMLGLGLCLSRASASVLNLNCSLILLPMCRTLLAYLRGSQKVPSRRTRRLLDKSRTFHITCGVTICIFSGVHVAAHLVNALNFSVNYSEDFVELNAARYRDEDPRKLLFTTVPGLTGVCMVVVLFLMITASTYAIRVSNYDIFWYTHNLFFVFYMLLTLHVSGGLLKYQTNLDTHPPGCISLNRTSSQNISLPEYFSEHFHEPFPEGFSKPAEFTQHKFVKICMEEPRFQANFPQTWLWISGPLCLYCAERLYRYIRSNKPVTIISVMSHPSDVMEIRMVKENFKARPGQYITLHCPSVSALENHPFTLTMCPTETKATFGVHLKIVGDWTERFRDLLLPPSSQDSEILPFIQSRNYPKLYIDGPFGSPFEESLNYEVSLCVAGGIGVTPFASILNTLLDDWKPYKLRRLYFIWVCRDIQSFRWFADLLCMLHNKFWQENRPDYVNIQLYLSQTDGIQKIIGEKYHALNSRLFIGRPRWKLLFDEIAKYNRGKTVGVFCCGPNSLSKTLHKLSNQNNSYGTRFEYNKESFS
NADPH oxidase 2 (Homo sapiens), sequence (P04839 whole entry, looked up): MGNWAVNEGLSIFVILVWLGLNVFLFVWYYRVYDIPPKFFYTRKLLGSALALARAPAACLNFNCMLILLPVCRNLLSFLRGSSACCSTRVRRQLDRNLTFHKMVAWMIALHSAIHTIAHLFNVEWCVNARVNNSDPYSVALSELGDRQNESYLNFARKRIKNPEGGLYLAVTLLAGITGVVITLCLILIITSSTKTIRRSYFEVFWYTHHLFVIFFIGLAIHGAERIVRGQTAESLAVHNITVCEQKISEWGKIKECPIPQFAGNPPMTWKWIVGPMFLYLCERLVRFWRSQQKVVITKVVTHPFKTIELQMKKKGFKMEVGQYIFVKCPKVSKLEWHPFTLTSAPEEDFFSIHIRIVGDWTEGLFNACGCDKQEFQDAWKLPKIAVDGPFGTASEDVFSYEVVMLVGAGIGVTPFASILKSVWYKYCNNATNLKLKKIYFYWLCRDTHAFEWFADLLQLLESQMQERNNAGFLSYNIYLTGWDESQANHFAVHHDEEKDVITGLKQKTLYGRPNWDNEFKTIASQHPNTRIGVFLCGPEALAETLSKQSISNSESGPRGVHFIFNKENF
Streptavidin (Streptomyces avidinii), sequence (P22629 whole entry, looked up): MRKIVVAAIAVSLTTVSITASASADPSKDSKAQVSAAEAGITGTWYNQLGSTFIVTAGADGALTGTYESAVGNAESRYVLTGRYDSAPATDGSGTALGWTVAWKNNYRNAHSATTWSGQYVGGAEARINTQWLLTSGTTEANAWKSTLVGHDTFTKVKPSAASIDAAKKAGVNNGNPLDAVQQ

Row | Structure (SMILES) | composite z-score [1] | z-score [2] | z-score [3] | z-score [4] | z-score [5] | composite z-score [6] | composite z-score [7] | composite z-score (Torsin-1A (Homo sapiens) [8]) | composite z-score (Torsin-1A (Homo sapiens) [9]) | composite z-score [10] | z-score [11] | composite z-score [12] | z-score [13] | z-score [14] | z-score [15] | z-score [16] | z-score [17] | z-score [18] | z-score [19] | z-score [20]
1 | [N-]=[N+]=NCc1ccccc1[C@@H]1OC(c2ccc(OCCCO)cc2)=N[C@]1(Cc1ccccc1N=[N+]=[N-])C(=O)N1CCCCC1 | 0.0032 | -1.91 (inactive) | -0.166 (inactive) | -0.753 (inactive) | -0.189 (inactive) | 1.58 | 0.329 | 0.133 | 1.31 | 0.0257 | 0.155 (inactive) | 0.358 | 16.3 (active) | 2.78 (inactive) | 1.15 (inactive) | 0.86 (inactive) | 0.0177 | -1.45 (inactive) | 0.924 (inactive) | 1.17
2 | C=C[C@@H](C)[C@H](O)c1ccc(OCCO)cc1 | -0.872 | -0.104 (inactive) | -0.307 (inactive) | 0.166 (inactive) | -0.049 (inactive) | -1.83 | -0.263 | -3.14 | -1.86 | -0.509 | 0.227 (inactive) | -0.193 | 1.79 (inactive) | 0.833 (inactive) | 0.485 (inactive) | 0.402 (inactive) | -0.198 | -0.613 (inactive) | -0.311 (inactive) | 0.394
3 | COc1cc(NN2C(C(O)C3CCCCC3)C=CC3C(=O)N(C)C(=O)C32)cc(OC)c1OC (stereo not given) | 0.265 | 0.187 (inactive) | 0.0648 (inactive) | -0.133 (inactive) | 0.454 (inactive) | 2.2 | 0.502 | -0.176 | 0.358 | -0.68 | -1.27 (inactive) | 0.949 | 0.713 (inactive) | 0.608 (inactive) | 0.917 (inactive) | 1.34 (inactive) | -0.723 | -0.904 (inactive) | -2.73 (inactive) | -1.7
4 | COc1ccc(C(=O)Nc2cccc(CN3C(=O)[C@]4(O[C@H](CCn5cc([C@H](O)c6ccccc6)nn5)[C@@H]([Si](C)(C)c5ccc(OC)cc5)[C@@H]4C)c4ccccc43)c2)cc1 | 0.194 | -7.81 (inactive) | -0.568 (inactive) | -0.36 (inactive) | -0.413 (inactive) | 0.192 | -0.183 | 0.0107 | 0.205 | 1.69 | 0.959 (inactive) | 0.051 | 1.23 (inactive) | 0.0918 (inactive) | 1.82 (inactive) | -0.209 (inactive) | 0.871 | -0.498 (inactive) | 0.245 (inactive) | -0.305
